The campaign covered roughly 5,500 compounds. About 2,000 (36%) were called active. Inconclusive results (about 18%) are left out. Rule as the data show it: active = normalized growth mostly below about 0.91 (no sharp cut-off); inconclusive = no clear call, values can overlap the other calls; inactive = mostly above about 0.92. This is one part of the list.
Experiment: chemical genetic growth profiling, strain panel (AID 1159580);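 also: tested at 20 µM; growth read once vehicle control cultures reached saturation at 30 °C; 1 = growth at the plate median or of vehicle wells; lower values mean less growth of the strain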
Settings: growth OD

Measured: normalized growth

COC(=O)Nc1nc2ccc(C(=O)c3ccccc3)cc2[nH]1
inactive: S. cerevisiae deletion strains, locus YJR075W, strain HOC1, stronger effect = lower value 0.924 | S. cerevisiae deletion strains, locus YKL009W, strain mrt4, stronger effect = lower value 1.05 | S. cerevisiae deletion strains, locus YKL085W, strain MDH1 (second series), stronger effect = lower value 1.05 | S. cerevisiae deletion strains, locus YKL085W, strain MDH1, stronger effect = lower value 1.05 | S. cerevisiae deletion strains, locus YKL190W, strain CNB1, stronger effect = lower value 1.01 | S. cerevisiae deletion strains, locus YKR001C, strain vps1, stronger effect = lower value 0.956 | S. cerevisiae deletion strains, locus YKR026C, strain gcn3, stronger effect = lower value 0.956 | S. cerevisiae deletion strains, locus YKR091W, strain srl3, stronger effect = lower value 1 | S. cerevisiae deletion strains, locus YLL001W, strain dnm1, stronger effect = lower value 0.933 | S. cerevisiae deletion strains, locus YLL026W, stronger effect = lower value 0.973 | S. cerevisiae deletion strains, locus YLL041C, strain sdh2, stronger effect = lower value 0.984 | S. cerevisiae deletion strains, locus YLR027C, strain aat2, stronger effect = lower value 0.94 | S. cerevisiae deletion strains, locus YLR039C, strain RIC1, stronger effect = lower value 0.938 | S. cerevisiae deletion strains, locus YLR058C, strain SHM2, stronger effect = lower value 1.02 | S. cerevisiae deletion strains, locus YLR102C, strain apc9, stronger effect = lower value 1 | S. cerevisiae deletion strains, locus YLR113W, strain HOG1, stronger effect = lower value 0.946 | S. cerevisiae deletion strains, locus YLR221C, strain rsa3, stronger effect = lower value 0.939 | S. cerevisiae deletion strains, locus YLR258W, strain gsy2, stronger effect = lower value 0.949 | S. cerevisiae deletion strains, locus YLR262C, strain YPT6, stronger effect = lower value 0.98 | S. cerevisiae deletion strains, locus YLR268W, strain sec22, stronger effect = lower value 0.98 | S. cerevisiae deletion strains, locus YLR330W, strain CHS5, stronger effect = lower value 1 | S. cerevisiae deletion strains, locus YLR342W, strain FKS1 (second series), stronger effect = lower value 0.852 | S. cerevisiae deletion strains, locus YLR357W, strain rsc2, stronger effect = lower value 0.925 | S. cerevisiae deletion strains, locus YLR370C, strain arc18, stronger effect = lower value 0.946 | S. cerevisiae deletion strains, locus YLR371W, strain rom2, stronger effect = lower value 1.01 | S. cerevisiae deletion strains, locus YLR384C, strain iki3, stronger effect = lower value 1 | S. cerevisiae deletion strains, locus YLR418C, strain cdc73, stronger effect = lower value 0.932 | S. cerevisiae deletion strains, locus YML016C, strain PPZ1, stronger effect = lower value 1.01 | S. cerevisiae deletion strains, locus YML032C, strain rad52, stronger effect = lower value 0.957 | S. cerevisiae deletion strains, locus YML120C, strain ndi1, stronger effect = lower value 0.96 | S. cerevisiae deletion strains, locus YMR058W, strain fet3, stronger effect = lower value 0.968 | S. cerevisiae deletion strains, locus YMR078C, strain ctf18, stronger effect = lower value 0.986 | S. cerevisiae deletion strains, locus YMR125W, strain sto1, stronger effect = lower value 1.03 | S. cerevisiae deletion strains, locus YMR129W, stronger effect = lower value 0.987 | S. cerevisiae deletion strains, locus YMR223W, strain ubp8, stronger effect = lower value 0.965 | S. cerevisiae deletion strains, locus YMR231W, strain pep5, stronger effect = lower value 0.955 | S. cerevisiae deletion strains, locus YMR263W, strain SAP30, stronger effect = lower value 0.999 | S. cerevisiae deletion strains, locus YNL067W, strain RPL9B, stronger effect = lower value 0.978 | S. cerevisiae deletion strains, locus YNL071W, strain lat1, stronger effect = lower value 0.925 | S. cerevisiae deletion strains, locus YNL128W, strain TEP1, stronger effect = lower value 1.01 | S. cerevisiae deletion strains, locus YNL209W, strain ssb2, stronger effect = lower value 0.971 | S. cerevisiae deletion strains, locus YNL248C, strain rpa49, stronger effect = lower value 0.977 | S. cerevisiae deletion strains, locus YNL250W, strain rad50, stronger effect = lower value 0.994 | S. cerevisiae deletion strains, locus YNL271C, strain bni1, stronger effect = lower value 1.01 | S. cerevisiae deletion strains, locus YNL298W, strain CLA4, stronger effect = lower value 1 | S. cerevisiae deletion strains, locus YNL322C, strain KRE1, stronger effect = lower value 0.997 | S. cerevisiae deletion strains, locus YNR049C, strain mso1, stronger effect = lower value 0.981 | S. cerevisiae deletion strains, locus YOL006C, strain TOP1, stronger effect = lower value 0.968 | S. cerevisiae deletion strains, locus YOL012C, strain htz1 0.338 | S. cerevisiae deletion strains, locus YOL147C, strain pex11, stronger effect = lower value 0.988 | S. cerevisiae deletion strains, locus YOR001W, strain rrp6, stronger effect = lower value 0.925 | S. cerevisiae deletion strains, locus YOR061W, strain CKA2, stronger effect = lower value 1 | S. cerevisiae deletion strains, locus YOR069W, strain VPS5, stronger effect = lower value 0.993 | S. cerevisiae deletion strains, locus YOR070C, strain gyp1, stronger effect = lower value 0.949 | S. cerevisiae deletion strains, locus YOR080W, strain dia2, stronger effect = lower value 0.979 | S. cerevisiae deletion strains, locus YOR083W, strain WHI5, stronger effect = lower value 0.896 | S. cerevisiae deletion strains, locus YOR136W, strain idh2, stronger effect = lower value 1.01 | S. cerevisiae deletion strains, locus YOR144C, strain elg1, stronger effect = lower value 1 | S. cerevisiae deletion strains, locus YOR231W, strain MKK1, stronger effect = lower value 0.931 | S. cerevisiae deletion strains, locus YOR265W, strain rbl2, stronger effect = lower value 0.98 | S. cerevisiae deletion strains, locus YOR270C, strain vph1, stronger effect = lower value 1.07 | S. cerevisiae deletion strains, locus YOR290C, strain snf2, stronger effect = lower value 0.959 | S. cerevisiae deletion strains, locus YOR316C, strain cot1, stronger effect = lower value 1 | S. cerevisiae deletion strains, locus YPL055C, strain LGE1, stronger effect = lower value 0.865 | S. cerevisiae deletion strains, locus YPL078C, strain atp4, stronger effect = lower value 0.931 | S. cerevisiae deletion strains, locus YPL106C, strain sse1, stronger effect = lower value 1.12 | S. cerevisiae deletion strains, locus YPL240C, strain hsp82, stronger effect = lower value 0.992 | S. cerevisiae deletion strains, locus YPL256C, strain CLN2, stronger effect = lower value 0.914 | S. cerevisiae deletion strains, locus YPR119W, strain clb2, stronger effect = lower value 0.998 | S. cerevisiae deletion strains, locus YPR141C, strain kar3, stronger effect = lower value 1.03 | S. cerevisiae deletion strains, locus YPR167C, strain met16, stronger effect = lower value 1 | S. cerevisiae deletion strains, strain wtn01, stronger effect = lower value 0.983 | S. cerevisiae strains, strain wild type, stronger effect = lower value 0.99
active: S. cerevisiae deletion strains, locus YKL160W, strain elf1, stronger effect = lower value 0.894 | S. cerevisiae deletion strains, locus YLR262C, strain YPT6 (second series), stronger effect = lower value 0.782 | S. cerevisiae deletion strains, locus YLR320W, strain mms22, stronger effect = lower value 0.849 | S. cerevisiae deletion strains, locus YLR342W, strain FKS1, stronger effect = lower value 0.908 | S. cerevisiae deletion strains, locus YML124C, strain tub3, stronger effect = lower value 0.207 | S. cerevisiae deletion strains, locus YMR205C, strain PFK2, stronger effect = lower value 0.806 | S. cerevisiae deletion strains, locus YMR307W, strain GAS1, stronger effect = lower value 0.463 | S. cerevisiae deletion strains, locus YNL153C, strain GIM3, stronger effect = lower value 0.0819 | S. cerevisiae deletion strains, locus YNL183C, strain NPR1, stronger effect = lower value 0.827 | S. cerevisiae deletion strains, locus YNL233W, strain BNI4, stronger effect = lower value 0.814 | S. cerevisiae deletion strains, locus YNL307C, strain MCK1, stronger effect = lower value 0.742 | S. cerevisiae deletion strains, locus YNL322C, strain KRE1 (second series), stronger effect = lower value 0.901 | S. cerevisiae deletion strains, locus YNR052C, strain pop2, stronger effect = lower value 0.91 | S. cerevisiae deletion strains, locus YOR106W, strain vam3, stronger effect = lower value 0.855 | S. cerevisiae deletion strains, locus YOR184W, strain ser1, stronger effect = lower value 0.717 | S. cerevisiae deletion strains, locus YPL051W, strain arl3, stronger effect = lower value 0.869 | S. cerevisiae deletion strains, locus YPL241C, strain CIN2, stronger effect = lower value 0.0733 | S. cerevisiae deletion strains, locus YPR163C, strain tif3, stronger effect = lower value 0.799

— PubChem BioAssay AID1159580 (chemical genetic matrix, 2015)
